# Experimental data as given in PubChem BioAssay (Tox21).
# Several values for one entry are separate records, joined by “and”; a condition that tells them apart may be missing. Equal values may be shown once. Inconclusive results are not listed. Some structures have more than one record in an assay (separate samples or runs), and their calls can disagree. Activity calls are given as the source filed them. Calls come from the whole dose curve; as a rule, active = well fitted activation curve with a large enough effect in the repeat runs; inconclusive = weak or mixed curves; inactive = flat fitted curve, though single readings scatter.
# Assay: A CellTox Green Cytotoxicity Assay to monitor cytotoxicity in HepG2 cells - 16 hour (AID 1224876); note: nearly all actives have a fitted effect of over 45% in size
# Details: CellTox Green fluorescence; series mostly up to 76.8 µM; cytotoxicity increase: at the top concentration
# From the text: National Center for Advancing Translational Sciences [NCATS]
# NIH Chemical Genomics Center [NCGC]
# U.S. Environmental Protection Agency [EPA]
# National Institutes of Environmental Health Sciences [NIEHS]
# National Toxicology Program [NTP]
# Cell-based models are critical for drug discovery. Determining the natural cytotoxic effects resulting from test compounds is an essential research activity. A CellTox Green Cytotoxicity Assay to monitor cytotoxicity in real time of continues cell culture during 40 hours of the compound treatment was used to screen Tox21 10K library compounds in HepG2 cells. CellTox Green Cytotoxicity Assay is a nonlytic, homogeneous, biofluorescent method to measure cytotoxicity in cell culture after experimental manipulation. The assay system uses a proprietary asymmetric cyanine dye that is excluded from viable cells but preferentially stains the dead cell's DNA. […] Viable cells produce no appreciable increases in fluorescence. Therefore, the fluorescence signal produced by the binding interaction with dead cell DNA is proportional to cytotoxicity.
# The mixture of HepG2 cell suspension and reagents were dispensed at 600cells/6 ul/well in 1536-well tissue culture treated black solid bottom plates using a Multidrop dispenser. After the assay plates were incubated at a 37 C/5% CO2 incubator for 5 hours, 23 nL of compounds dissolved in DMSO, positive and negative controls was transferred to the assay plate by a pintool work station. The plates were incubated at 37 C for 40 hours. The fluorescence intensity were measured at 0h, 8h, 16h, 24h, 32h and 40h time points using ViewLux plate reader during compound treatment.
# % is set by controls: 0 for no effect and ±100 for the full control effect; potency is the fitted concentration of half-maximal effect.
SMILES,cytotoxicity increase,Potency
CCCCN(CCCC)C(=S)[S-].CCCCN(CCCC)C(=S)[S-].[Ni+2],2.21% [at 35.3 µM] (inactive),
CCCCC/C=C\C/C=C\C/C=C\C/C=C\CCCC(=O)NCC(=O)O,9.14% [at 35.3 µM] (inactive),
O=C1C(Cl)=C(Cl)C(=O)C(Cl)=C1Cl,,48.8 µM (active) and 19.5 µM (active)
ClSC(Cl)(Cl)Cl,4.46% (inactive),
CC1CCCC1,-8.1% (inactive),
CCN1CCC2(CC1)COc1cc3c(cc12)N(C(=O)c1ccc(-c2ccc(-c4nnc(C)o4)cc2C)cc1)CC3,,50.7 µM (active)
c1csc(-c2ccc(-c3cccs3)s2)c1,-10.3% (inactive),
BrCC(Br)(Br)Br,0.422% (inactive),
C[C@H]1[C@H](c2ccc(Cl)cc2)SC(=O)N1C(=O)NC1CCCCC1,-0.59% (inactive),
COP(=S)(OC)Oc1nc(Cl)c(Cl)cc1Cl,3.89% (inactive),
CCC(C)Br (stereo not given),-8.49% (inactive),
CO/N=C(\C(=O)OC)c1ccccc1CO/N=C(\C)c1cccc(C(F)(F)F)c1,-15.4% (inactive),
ClCBr,-8.77% (inactive),
CC(C)[C@@H](Nc1ccc(C(F)(F)F)cc1Cl)C(=O)OC(C#N)c1cccc(Oc2ccccc2)c1 (stereo not given in full),-9.35% (inactive),
CN=C=O,-9.06% (inactive),
COCCC#N,-4.1% (inactive),
COP(=S)(OC)Oc1ccc([N+](=O)[O-])c(C)c1,-12.9% (inactive),
[Cl-].[Cl-].[Sn+2],-5.43% (inactive),
N#Cc1c[nH]cc1-c1cccc2c1OC(F)(F)O2,4.53% (inactive),
O=C(Nc1ccc(F)cc1F)c1cccnc1Oc1cccc(C(F)(F)F)c1,6.24% (inactive),

SMILES,cytotoxicity increase,Potency
CC(=O)C(Cl)C(=O)N(C)C (stereo not given),0.096% (inactive),
COc1ccc2c3c1O[C@H]1[C@H](O)CC[C@H]4[C@@H](C2)N(C)CC[C@@]341,8.09% (inactive),
C[N+]1(C)[C@@H]2CC[C@H]1CC(OC(=O)C(CO)c1ccccc1)C2 (stereo not given in full),-1.74% [at 35.3 µM] (inactive),
CC[N+]1(CC)CCC(OC(=O)C(O)(c2ccccc2)c2ccccc2)C1 (stereo not given),-14.2% [at 35.3 µM] (inactive),
CCOP(=O)(OCC)Oc1nc(Cl)c(Cl)cc1Cl,-2.81% (inactive),
C[C@@H]1CC2=CC(=O)CC[C@@H]2[C@H]2CC[C@@]3(C)[C@@H](CC[C@]3(C)O)[C@@H]21,-0.575% [at 35.3 µM] (inactive),
CC1(C)[C@H](/C=C2\CCSC2=O)[C@@H]1C(=O)OCc1coc(Cc2ccccc2)c1,-14.4% (inactive),
Fc1ccc(C(OCCN2CCN(CCCc3ccccc3)CC2)c2ccc(F)cc2)cc1,,23.9 µM (active)
CCCCCON=O,-0.328% (inactive),
c1ccc2nc(N3CCNCC3)ccc2c1,0.458% [at 35.3 µM] (inactive),
CCCCCCCCCCCCCCn1cc[n+](C)c1,,34.7 µM (active) and 43.2 µM (active) and inactive
O.O.O.O=C([O-])[C@H]([O-])[C@@H]([O-])C(=O)[O-].O=C([O-])[C@H]([O-])[C@@H]([O-])C(=O)[O-].[K+].[K+].[Sb+3].[Sb+3],-12% (inactive),
Cc1ccc(C)c2ccccc12,0.023% (inactive),
C#CCC1=C(C)C(OC(=O)C2C(C=C(C)C)C2(C)C)CC1=O (stereo not given),-1.11% (inactive),
O=[N+]([O-])c1ccc(Cl)c(Cl)c1Cl,6.27% (inactive),
O.O.O.O.O.O.O.O=S(=O)([O-])[O-].[Co+2],-16.1% (inactive),
[O-][Cl+3]([O-])([O-])O,-10.9% (inactive),
CCOC(=O)Cc1ccccc1,2.43% (inactive),
O=C(CCCCl)c1ccc(F)cc1,7.9% [at 35.3 µM] (inactive),
Cc1ccc([N+](=O)[O-])[c]2c1[O][Hg]2,,3.01 µM (active)
